Hits are enriched below; roughly 0.9% of the tested compounds scored in any of these assays.
PPARg SRC-2 ag: agonists of SRC-2 recruitment by human PPARgamma; 200,000 compounds, 0.34% hits; AID 1032; activation, % at 8 µM; PPARgamma LBD-SRC-2 recruitment, biochemical;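 also: 0% = vehicle and 100% = reference agonist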
PPARg SRC-1 ag: PPARgamma-driven SRC-1 recruitment agonism. P37231. PPARgamma-SRC-1 coactivator recruitment biochemical assay. activation, % at 8 µM. 200,000 compounds, 0.41% hits. AID 631; in the data active = activation above about 19%;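 also: 0% = DMSO and 100% = reference agonist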
SRC3 TRFRET art: TR-FRET artefact, counter-screen to PPARgamma/SRC-3 agonist assay; TR-FRET ratio at 8 µM; 99,000 compounds, 0.39% hits; PPARgamma/SRC-3 format; active compounds read high; in the data active = TR-FRET ratio above about 2000
PPARg SRC-3 ag: agonists of human PPARgamma SRC-3 coactivator recruitment; 200,000 compounds, 0.26% hits; biochemical PPARgamma/SRC-3 coactivator recruitment assay; activation, % at 8 µM; P37231; in the data active = activation above about 23%;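 also: 0% = DMSO and 100% = reference agonist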
SRC1 TRFRET art: counter-screen for PPARgamma SRC-1 recruitment agonists: TR-FRET artefact. TR-FRET detection artefact counter-screen, emission ratio; active compounds read high. TR-FRET ratio at 8 µM. 99,000 compounds, 0.34% hits. AID 1051; in the data active = TR-FRET ratio above about 2300
TR-FRET SRC-2 ct: flags TR-FRET format artefacts in PPARgamma SRC-2 recruitment agonist screen. TR-FRET artefact counter-screen; active compounds read high. 200,000 compounds, 0.4% hits. AID 1049. TR-FRET ratio at 8 µM; in the data active = TR-FRET ratio above about 2000
PPARg SRC2 ag: human PPARgamma SRC-2 recruitment agonism, confirmation; 790 compounds, 52% hits; activation, % at 8 µM; AID 1297; shares compounds with PPARg SRC-3 ag; biochemical SRC-2 recruitment by PPARgamma;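 also: 0% = vehicle alone and 100% = reference agonist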
PPARg SRC1 ag: human PPARgamma SRC-1 recruitment agonism, confirmation. shares compounds with PPARg SRC-3 ag. PPARgamma–SRC-1 coactivator recruitment biochemical assay. activation, % at 8 µM. 790 compounds, 43% hits; in the data active = activation above about 20%;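 also: 0% = vehicle wells and 100% = reference agonist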
PPARg SRC3 conf: confirmation of agonists of SRC-3 recruitment by human PPARgamma | shares compounds with PPARg SRC-3 ag | biochemical PPARgamma-SRC-3 coactivator recruitment, agonist mode | activation, % at 8 µM | 790 compounds, 29% hits; in the data active = activation above about 24%;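 also: 0% = vehicle wells and 100% = reference agonist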
Target sequence (P37231 whole entry, looked up): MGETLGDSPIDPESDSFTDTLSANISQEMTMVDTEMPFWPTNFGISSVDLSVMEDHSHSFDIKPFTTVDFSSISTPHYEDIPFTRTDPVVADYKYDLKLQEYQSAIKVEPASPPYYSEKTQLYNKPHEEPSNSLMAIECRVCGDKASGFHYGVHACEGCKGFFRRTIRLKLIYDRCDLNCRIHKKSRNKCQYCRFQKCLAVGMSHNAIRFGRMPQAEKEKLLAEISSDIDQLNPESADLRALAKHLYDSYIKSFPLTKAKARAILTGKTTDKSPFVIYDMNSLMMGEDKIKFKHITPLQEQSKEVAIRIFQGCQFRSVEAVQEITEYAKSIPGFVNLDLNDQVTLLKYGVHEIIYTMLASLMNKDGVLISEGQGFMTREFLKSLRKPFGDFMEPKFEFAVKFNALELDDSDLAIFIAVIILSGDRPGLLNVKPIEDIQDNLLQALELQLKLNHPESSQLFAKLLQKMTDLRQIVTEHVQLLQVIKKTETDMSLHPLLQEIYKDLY
Target sequence (Q9Y6Q9 whole entry, looked up): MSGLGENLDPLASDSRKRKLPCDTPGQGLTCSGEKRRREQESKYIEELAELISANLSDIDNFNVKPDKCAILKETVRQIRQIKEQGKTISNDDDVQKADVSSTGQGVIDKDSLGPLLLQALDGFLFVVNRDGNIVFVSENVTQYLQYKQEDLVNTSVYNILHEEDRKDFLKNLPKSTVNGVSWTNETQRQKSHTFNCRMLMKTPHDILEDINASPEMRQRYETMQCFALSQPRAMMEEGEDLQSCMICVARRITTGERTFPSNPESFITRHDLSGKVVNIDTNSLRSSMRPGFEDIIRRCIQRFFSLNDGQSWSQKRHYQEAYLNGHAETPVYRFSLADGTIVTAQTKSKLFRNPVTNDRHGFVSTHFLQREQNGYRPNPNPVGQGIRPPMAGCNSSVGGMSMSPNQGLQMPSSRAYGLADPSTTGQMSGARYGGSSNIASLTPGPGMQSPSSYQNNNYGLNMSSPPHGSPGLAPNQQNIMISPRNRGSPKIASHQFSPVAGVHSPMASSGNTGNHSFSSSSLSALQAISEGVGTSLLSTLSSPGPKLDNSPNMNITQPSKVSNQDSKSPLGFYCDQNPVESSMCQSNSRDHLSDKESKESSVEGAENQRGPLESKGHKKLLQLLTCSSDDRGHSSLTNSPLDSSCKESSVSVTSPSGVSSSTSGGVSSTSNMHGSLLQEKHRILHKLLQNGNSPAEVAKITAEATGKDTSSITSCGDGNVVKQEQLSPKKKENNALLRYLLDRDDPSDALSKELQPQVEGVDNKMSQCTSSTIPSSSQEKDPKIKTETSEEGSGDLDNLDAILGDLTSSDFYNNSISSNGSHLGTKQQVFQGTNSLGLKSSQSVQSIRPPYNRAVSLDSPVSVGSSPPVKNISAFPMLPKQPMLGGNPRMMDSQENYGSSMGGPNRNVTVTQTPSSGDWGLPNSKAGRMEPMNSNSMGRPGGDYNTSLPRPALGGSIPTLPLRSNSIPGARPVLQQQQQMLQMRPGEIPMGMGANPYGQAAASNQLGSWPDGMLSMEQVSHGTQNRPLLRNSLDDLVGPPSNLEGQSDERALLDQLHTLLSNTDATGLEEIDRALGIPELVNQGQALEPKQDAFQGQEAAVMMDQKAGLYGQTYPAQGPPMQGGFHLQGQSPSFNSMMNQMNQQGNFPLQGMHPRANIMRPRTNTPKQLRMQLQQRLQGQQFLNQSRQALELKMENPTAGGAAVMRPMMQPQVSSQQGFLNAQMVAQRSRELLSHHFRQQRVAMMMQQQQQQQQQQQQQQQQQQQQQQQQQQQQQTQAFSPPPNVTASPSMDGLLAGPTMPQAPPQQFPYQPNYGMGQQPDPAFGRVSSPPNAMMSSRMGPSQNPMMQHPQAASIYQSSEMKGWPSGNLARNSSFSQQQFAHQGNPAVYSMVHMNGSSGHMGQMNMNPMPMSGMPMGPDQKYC
* hit, by the source's call; x = not tested or not shown. Rule as the data show it, unless noted: active = activation above about 22%; inactive = the rest.

SMILES	PPARg SRC-2 ag	PPARg SRC-1 ag	SRC3 TRFRET art	PPARg SRC-3 ag	SRC1 TRFRET art	TR-FRET SRC-2 ct	PPARg SRC2 ag	PPARg SRC1 ag	PPARg SRC3 conf
O=C(CSc1ncnc2c1oc1ccccc12)N1CCCc2ccccc21	39.9*	16.2	x	39.5*	x	1981*	30.9*	24.0*	19.1
COc1ccccc1Cn1c(=O)c2ccccc2n2c(Sc3ncnc4sccc34)nnc12	7.9	25.9*	x	29.4*	x	3587*	8.7	8.9	5.6
C=CCn1c(-c2cccc(Cl)c2)n[nH]c1=S	19.9	24.9*	x	27.8*	x	2008*	19.8	13.9	12.6
O=C1OC(Nc2cc(Br)cc3cccnc23)c2ccccc21 (configuration not stated)	8.5	13.6	1626	3.4	1937	1556	x	x	x
Cc1cc(C)nc(NS(=O)(=O)c2ccc(NC(=O)CSc3nc(-c4ccccc4)c(C#N)c(=O)[nH]3)cc2)n1	24.3*	20.6*	2218*	10.7	2109	2049*	13.7	11.1	10.7
Cc1ccn2c(C(=O)c3ccc(Cl)cc3)cnc2c1	3.2	-5.4	x	4.6	x	1459	x	x	x
COc1ccc(C(=S)N2CCOCC2)cc1OS(=O)(=O)c1ccccc1[N+](=O)[O-]	-1.9	-11.0	1397	-2.1	1564	1364	x	x	x
COc1ccccc1-c1nnc(SC2CCc3ccccc3NC2=O)s1 (configuration not stated)	69.0*	31.2*	x	41.7*	x	2323*	48.8*	38.6*	33.0*
N#Cc1cc2c(nc1SCc1ccccc1)CCCCC2	34.6*	12.3	x	8.5	x	1973*	36.9*	32.8*	24.2*
NC(=S)NNc1cc(Cl)cc(Cl)c1	6.9	-2.7	x	9.6	x	1816	x	x	x
CNC(=S)N1N=C(c2ccc(OC)cc2)CC1c1ccc(Cl)cc1Cl (configuration not stated)	7.3	22.1*	3446*	15.8	3403*	2360*	18.2	12.4	12.2
CC(C)Sc1ncnc2c1oc1ccccc12	33.2*	36.4*	x	38.4*	x	1948	45.1*	32.9*	29.8*
COCCNC(=O)CSc1cc(=O)n(C)c2cc(Cl)ccc12	27.6*	62.1*	2886*	39.9*	3701*	2945*	38.6*	25.5*	26.9*
CCOCC(=O)Nc1cc(C(=O)Nc2ccc(F)cc2)ccc1Cl	-1.1	3.5	1668	1.2	1710	1588	x	x	x
CCn1c(=O)cc(SCC(=O)N2CCN(c3ccccc3OC)CC2)c2ccccc21	67.6*	71.7*	x	85.2*	x	2834*	53.1*	37.1*	34.4*
CCN1CCCC1CNC(=O)CSc1cc(=O)n(CC)c2ccccc12 (configuration not stated)	25.6*	23.1*	x	41.5*	x	2187*	26.6*	14.6	18.0
CC(=O)OCC(=O)NCC(=O)c1c[nH]c2ccccc12	16.6	8.4	1741	6.2	1651	1777	x	x	x
COc1ccc(CCNC(=O)COC(=O)/C=C/c2cc(OC)c(OC)c(OC)c2)cc1OC	4.5	4.1	1678	0.1	1965	1686	x	x	x
O=S(=O)(/C=C/c1ccccc1)N1CCN(c2cccc(Cl)c2)CC1	6.7	-4.8	x	11.8	x	1547	x	x	x
COC(=O)c1cc2c(-c3ccccc3)c(C)c3ccccn3c-2c1C(=O)OC	16.2	17.3	x	29.5*	x	1968	8.0	13.5	3.9
COc1cc(NC(=O)c2cc3c(=O)n(C)c4ccccc4c3n2C)cc(OC)c1OC	11.2	22.1*	x	28.4*	x	1684	7.0	5.3	3.6
O=C(CSc1ccc(-c2nc3ccccc3[nH]2)cn1)Nc1ccc(S(=O)(=O)N2CCCC2)cc1	5.5	-0.7	2021	1.2	1936	1868	x	x	x
CCOC(=O)c1[nH]c2ccc(C)cc2c1N	10.5	3.3	1835	5.8	2128	1458	x	x	x
Cc1occc1C(=O)N/N=C/c1c[nH]c2ccccc12	2.5	19.0*	x	10.1	x	1606	2.5	0.7	1.8
COC(=O)c1ccc(C2/C(=C(\O)c3cccc(OC)c3)C(=O)C(=O)N2CCCN(C)C)cc1 (configuration not stated)	-0.4	9.5	1661	1.5	2143	1824	x	x	x
SMILES	PPARg SRC-2 ag	PPARg SRC-1 ag	SRC3 TRFRET art	PPARg SRC-3 ag	SRC1 TRFRET art	TR-FRET SRC-2 ct	PPARg SRC2 ag	PPARg SRC1 ag	PPARg SRC3 conf
Oc1ccc(-c2n[nH]c(=S)n2Cc2ccco2)cc1	5.5	6.5	x	-4.8	x	1439	x	x	x
Cc1ccc(C(=O)CN(C(=O)c2ccc(Cl)c(Cl)c2)N2C(=O)C3C4C=CC(C4)C3C2=O)cc1 (configuration not stated)	1.0	3.9	x	-4.9	x	1511	x	x	x
Cc1nc(NC(=O)C23CC4CC(CC(C4)C2)C3)sc1Cc1ccc2c(c1)OCO2	1.7	8.6	1485	-1.0	1739	1628	x	x	x
O=C(Nc1nc2ccccc2[nH]1)c1cc2ccccc2o1	-3.3	-13.9	1472	-1.4	1721	1396	x	x	x
COc1ccc(CCNCC2C(Oc3ccc(Cl)cc3)C(=O)N2c2ccccc2C)cc1OC (configuration not stated)	1.9	10.0	1612	2.6	1896	1735	x	x	x
COC(=O)c1sc(N2C(=O)C(O)=C(C(=O)c3ccc(C)o3)C2c2ccc(F)cc2)nc1C (configuration not stated)	26.4*	30.5*	x	19.8	x	2303*	30.0*	22.8*	19.0
COc1ccc2nc(SCC(=O)Nc3ccc(S(=O)(=O)N4CCCC4)cc3)c(C#N)cc2c1	78.1*	85.7*	x	83.2*	x	4855*	78.7*	61.8*	47.5*
CC1(C)Cc2cccc(OCC(=O)Nc3cc(C(F)(F)F)ccc3N3CCOCC3)c2O1	5.2	3.0	x	6.6	x	1671	x	x	x
CN(C)/C=C(/C(=O)c1ccc(Cl)cc1)S(=O)(=O)c1ccc(Cl)cc1	1.1	0.0	x	-6.2	x	1571	x	x	x
Cc1ccc(NC(=O)CCn2c(=S)oc3ccccc32)cc1	11.9	21.9*	1728	6.7	2071	1795	3.0	-1.5	1.2
COc1ccc(CC(=O)NNC(=O)COc2ccc3ccccc3c2)cc1	213.7*	193.8*	4430*	142.3*	6123*	3867*	256.0*	195.8*	169.4*
CN1/C(=C\C(=O)Nc2ccc(Cl)cc2)C(C)(C)c2ccccc21	4.3	0.3	1551	-4.9	1653	1427	x	x	x
CCc1cc(=O)oc2cc(C)cc(O)c12	41.6*	37.0*	x	50.0*	x	2296*	40.2*	27.3*	27.2*
CN(C)CCCN1C(=O)C(O)=C(C(=O)c2cc3ccccc3o2)C1c1ccccc1 (configuration not stated)	72.6*	53.2*	x	90.0*	x	3299*	69.9*	49.7*	44.6*
Cc1ccc(OCC(=O)NC(=S)Nc2ccc3c4c(cccc24)CC3)cc1	-3.8	0.3	1684	-0.7	2107	1680	x	x	x
COc1ccc(O)c(C(=O)c2cc(C#N)c(=O)n(Cc3ccccc3)c2)c1	1.6	11.1	1633	5.5	1656	1613	x	x	x
CC(=O)N1CCN(c2ccc(Nc3ncnc4c3oc3ccccc34)cc2)CC1	23.2*	15.0	x	13.2	x	1766	1.7	3.0	2.3
